A selection: hits, their analogues and other compounds. The true share with any hit is near 22%.
Cycloheximide cs = counter-screen hit for Shiga toxin inhibitors, cycloheximide; cell reporter, cycloheximide protein synthesis inhibition counterscreen; max response, %; hit rate 12% among 300,000; in the data active = max response mostly above about 13%, no sharp cut-off; inactive = mostly below about 14%; also: read at 38.3 µM for the half of the compounds with a filed dose; 0% is about no effect
Pf growth 48h = inhibits P. falciparum growth in the first generation, 48 h; P. falciparum luciferase growth in erythrocytes, 48 h; Potency, µM (series often up to 28.7 µM), for the others: at the top dose activity change, negative = inhibition, hits mostly inhibitors; hit rate 5.9% among 310,000; also: potency is read from the fitted curve at half-maximal effect; % is scaled to controls: 0 for no effect and ±100 for the full control effect
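Read-out is firefly luciferase luminescence from an integrated reporter in P. falciparum, so falling signal marks reduced parasite growth. Infected erythrocytes were at 2% hematocrit and 0.1% parasitemia (final) in Albumax-supplemented RPMI 1640.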
LmPK inhibitor = blocks Leishmania mexicana pyruvate kinase activity. AID 1721. purified LmPK, Kinase-Glo ATP luminescence, 1 h. Potency, µM (highest dose often 57.5 µM), without a hit: top-dose activity change, negative = inhibition, usual class: inhibitors. hit rate 0.37% among 290,000. Q27686; also: potency is read from the fitted curve at half-maximal effect; % is scaled to controls: 0 for no effect and ±100 for the full control effect
Target sequence (Q27686 whole entry, looked up): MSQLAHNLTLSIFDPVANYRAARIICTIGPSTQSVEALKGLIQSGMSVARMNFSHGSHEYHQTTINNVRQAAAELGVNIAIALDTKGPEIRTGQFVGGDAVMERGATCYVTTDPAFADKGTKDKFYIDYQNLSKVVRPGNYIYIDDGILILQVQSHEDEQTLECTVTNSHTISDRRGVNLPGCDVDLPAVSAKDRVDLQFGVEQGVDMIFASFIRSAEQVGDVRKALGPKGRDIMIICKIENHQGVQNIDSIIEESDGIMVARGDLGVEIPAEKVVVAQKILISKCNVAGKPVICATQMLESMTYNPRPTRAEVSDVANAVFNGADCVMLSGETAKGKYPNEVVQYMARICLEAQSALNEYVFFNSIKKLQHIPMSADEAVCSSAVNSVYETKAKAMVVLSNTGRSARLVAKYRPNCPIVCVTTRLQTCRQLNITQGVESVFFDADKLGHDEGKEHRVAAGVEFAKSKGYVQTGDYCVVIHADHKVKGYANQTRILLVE
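Purified LmPK (0.1 nM) with 0.5 mM PEP and 0.1 mM ADP in imidazole buffer pH 7.2 with MgCl2/KCl, 1 h at room temperature. ATP formed was read by luciferase luminescence and normalized to no-enzyme and uninhibited controls.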
Shiga inhibitor = inhibitors of Shiga toxin in Vero cells. Vero cells, Shiga toxin protein synthesis inhibition reporter. inhibition, % at 38.7 µM. hit rate 9.2% among 290,000. AID 2315; in the data active = inhibition mostly above about 28%, no sharp cut-off; inactive = mostly below about 43%; also: 0% is about no effect
Pf growth 96h = P. falciparum growth inhibition at 96 hour, primary screen for plastid delayed-death inhibitors. P. falciparum luciferase reporter growth, 96 h. hit rate 6.9% among 320,000. AID 504834. Potency, µM (titrated, usually from 28.7 µM), without a hit: at the top dose activity change, negative = inhibition, actives largely listed as inhibitors; also: potency is read from the fitted curve at half-maximal effect; % is scaled to controls: 0 for no effect and ±100 for the full control effect
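Cell-based qHTS: luciferase-tagged P. falciparum in erythrocytes (2% hematocrit, 0.05% parasitemia final) incubated with compounds for 96 hours, 37 C, 5% CO2; luciferase detection reagent then added and luminescence measured.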
* hit, by the source's call; [ ] = remark or other dose. Unless noted, calls follow the shape of the dose curve; as a rule, active = well fitted inhibition curve with a large enough effect; inconclusive = small, poorly fitted or top-dose-only effect, or another doubt; inactive = no such curve, though single readings can be large or run the other way.

`CC1CC(C)CN(C(=O)CSc2nnc(-c3ccco3)o2)C1` (stereo not drawn) gave Cycloheximide cs 13*, Pf growth 48h -15%, LmPK inhibitor -4%, Shiga inhibitor 47 and Pf growth 96h inconclusive.
For O=C(O)C1CC(=O)N(CCOc2ccccc2)C1 (stereo not drawn) the results were Cycloheximide cs -3, Pf growth 48h -9%, LmPK inhibitor 3%, Shiga inhibitor -6 and Pf growth 96h inconclusive.
Screening COc1cc(C(=O)Nc2ccc(NC(=O)c3ccccc3Cl)nc2)cc(OC)c1OC returned Cycloheximide cs -3, Pf growth 48h 9.3µM*, LmPK inhibitor 3%, Shiga inhibitor 15 and Pf growth 96h 147%.
COc1ccc(-c2nc3ccccc3nc2-c2ccccc2)cc1OC was read as Cycloheximide cs -1, Pf growth 48h inconclusive, LmPK inhibitor -3%, Shiga inhibitor -4 and Pf growth 96h inconclusive.
`Cc1ccc(NC(=O)/C(C#N)=C/c2cc(C)n(-c3ccc(N4CCOCC4)c([N+](=O)[O-])c3)c2C)c(C)c1` gave Cycloheximide cs -2, Pf growth 48h inconclusive, LmPK inhibitor 2%, Shiga inhibitor -11 and Pf growth 96h 12µM*.
CC(=O)Oc1ccc2oc(/C=C/N(C)C)c([N+](=O)[O-])c2c1 was read as Cycloheximide cs 30, LmPK inhibitor -11%, Shiga inhibitor 24 and Pf growth 96h inconclusive.
`CCOC(=O)c1c(NC(=O)CSc2nc3cc(Cl)ccc3c(=O)n2Cc2ccco2)sc(C(=O)N(C)C)c1C` gave Cycloheximide cs -1, Pf growth 48h 5.9µM*, LmPK inhibitor 1%, Shiga inhibitor 5 and Pf growth 96h 4.1µM*.
Cc1cc(C)c(NC(=S)N(C)C)cc1C was read as Cycloheximide cs -4, Pf growth 48h 1%, LmPK inhibitor 4%, Shiga inhibitor 36 and Pf growth 96h 0%.
`N/C(=N\OC(=O)Oc1ccccc1)c1cccc([N+](=O)[O-])c1` gave Cycloheximide cs 7, Pf growth 48h 7%, LmPK inhibitor 1%, Shiga inhibitor -7 and Pf growth 96h 26%.
For Cc1ccc(S(=O)(=O)N2CCN(S(=O)(=O)N3CCCCC3)CC2)c(C)c1 the results were Cycloheximide cs -3, Pf growth 48h -16%, LmPK inhibitor 2%, Shiga inhibitor -9 and Pf growth 96h 34%.
For CC(C)C[C@H](NC(=O)c1nc[nH]c1C(=O)N[C@@H](CC(C)C)C(=O)OC(C)(C)C)C(=O)OC(C)(C)C the results were Cycloheximide cs -2, Pf growth 48h 6.6µM*, LmPK inhibitor 5%, Shiga inhibitor -5 and Pf growth 96h 8.3µM*.
Screening Cc1ccc(C(=O)N/N=C/c2cccc(OC(=O)/C=C/c3ccco3)c2)cn1 returned Cycloheximide cs 33*, Pf growth 48h 31%, LmPK inhibitor 7%, Shiga inhibitor 86* and Pf growth 96h inconclusive.
O=C(OCc1nc2ccccc2s1)c1cc2ccccc2oc1=O was read as Cycloheximide cs 34*, Pf growth 48h 122%, LmPK inhibitor -1%, Shiga inhibitor 40* and Pf growth 96h 144%.
`O=C1C2C(c3ccccc3)C=CC(c3ccccc3)C2C(=O)N1c1ccncc1` (stereo not drawn) gave Cycloheximide cs -2, Pf growth 48h -9%, LmPK inhibitor 0%, Shiga inhibitor -5 and Pf growth 96h 14%.
`COc1ccc(C(=O)Cn2cc([N+](=O)[O-])nc2C)cc1` gave Cycloheximide cs 2, Pf growth 48h 5%[0.00184 µM], LmPK inhibitor 1%, Shiga inhibitor -7 and Pf growth 96h 25%.
`Cc1ccc2oc(C(=O)NCc3ncc(C)[nH]3)c(C)c2c1` gave Cycloheximide cs 11, Pf growth 48h -10%, LmPK inhibitor -2%, Shiga inhibitor -7 and Pf growth 96h 5%.
`CSCC[C@H](NC(=O)OC(C)(C)C)c1nnc(SCc2cccc(F)c2)o1` gave Cycloheximide cs 1, Pf growth 48h inconclusive, LmPK inhibitor 2%, Shiga inhibitor 9 and Pf growth 96h 31%.
`O=C(CCC(=O)Nc1ccc(F)cc1)N/N=C/c1ccncc1` gave Cycloheximide cs -3, Pf growth 48h 2%, LmPK inhibitor 12%[11.5 µM], Shiga inhibitor -21 and Pf growth 96h -26%.
COc1ccc(C(=O)NC(=S)NNC(=O)c2cnccn2)cc1 was read as Cycloheximide cs 13, Pf growth 48h 2.6µM*, LmPK inhibitor -1%, Shiga inhibitor 6 and Pf growth 96h inconclusive.
Screening CCCCCCn1nc(C(=O)OCC(=O)NC2CCS(=O)(=O)C2)c2ccccc2c1=O (stereo not drawn) returned Cycloheximide cs 1, Pf growth 48h 6%, LmPK inhibitor 4%, Shiga inhibitor -5 and Pf growth 96h 5%.

Screening results deposited in PubChem by National Center for Advancing Translational Sciences (NCATS).
